Screening results as filed in PubChem.
VDR inhibitor – blocks the human vitamin D receptor. P11473. VDR-SRC2-3 peptide fluorescence polarization, 2 h. Potency, µM, for inactives: max response, negative = inhibition, actives largely listed as inhibitors. 400,000 compounds, 0.93% hits
Target sequence (P11473 whole entry, looked up): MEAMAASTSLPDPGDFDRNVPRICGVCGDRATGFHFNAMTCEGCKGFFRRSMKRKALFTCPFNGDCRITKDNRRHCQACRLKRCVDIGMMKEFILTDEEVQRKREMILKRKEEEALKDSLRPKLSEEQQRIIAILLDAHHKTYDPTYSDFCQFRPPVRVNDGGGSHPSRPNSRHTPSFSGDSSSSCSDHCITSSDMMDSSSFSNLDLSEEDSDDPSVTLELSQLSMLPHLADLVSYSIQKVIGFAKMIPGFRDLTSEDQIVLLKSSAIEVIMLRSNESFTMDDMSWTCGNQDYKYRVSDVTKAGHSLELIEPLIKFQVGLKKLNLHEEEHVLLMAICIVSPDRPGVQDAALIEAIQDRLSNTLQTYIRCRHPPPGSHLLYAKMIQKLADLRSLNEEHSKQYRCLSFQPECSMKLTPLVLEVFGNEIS
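Compounds are added to VDR with labelled SRC2-3 coactivator peptide and held 2 h at room temperature. Inhibition of the VDR–peptide interaction is then read as a change in fluorescence polarization.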
TrxR1 inh – inhibitors of rat thioredoxin reductase 1 | Potency, µM (doses to about 114 µM), for inactives: at the top dose activity change, negative = inhibition, usual class: inhibitors | O89049 | recombinant rTrxR1, NADPH fluorescence consumption, selenite substrate | 390,000 compounds, 1% hits; note: nearly all actives have a fitted effect of over 65% in size
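Rat TrxR1 (90 nM in the dispensed reagent) was pre-reduced with 400 uM NADPH for 5 min at room temperature, then incubated with compound for 15 min. After 400 uM selenite was added, NADPH fluorescence (Ex 340/Em 450 nm) was followed for 8 min.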
PLK1 PBD block – inhibitors of human PLK1 polo-box domain binding; 360,000 compounds, 2.8% hits; Potency, µM, for inactives: max response, negative = inhibition, usual class: inhibitors; Plk1 PBD binding of FITC phosphopeptide, fluorescence polarization; P53350; note: series mostly up to about 57 µM; nearly all actives have a fitted effect of over 65% in size
TrxR1 substrate – substrates of rat thioredoxin reductase 1 | O89049 | purified TrxR1 substrate turnover, NADPH consumption readout | Potency, µM (doses to about 114 µM), inactives show top-dose activity change, negative = substrate turnover | 390,000 compounds, 0.01% hits; note: nearly all actives have a fitted effect of over 50% in size
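Rat TrxR1, dispensed at 90 nM, was prereduced with 400 uM NADPH (final) for 5 min at ~22 deg C, then incubated with compound 15 min before 400 uM selenite. A first-read NADPH fluorescence drop versus no-compound background flagged substrates.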
Sfp PPTase inh – inhibitors of Bacillus subtilis Sfp phosphopantetheinyl transferase; Biochemical Sfp PPTase activity, qHTS; Q9F4F7; 310,000 compounds, 3.5% hits; AID 1490; Potency, µM, for inactives: largest response in the series, negative = inhibition, hits mostly inhibitors;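 note: the enzyme is Sfp with the accession as filed and its product quenches rhodamine fluorescence; 0% = enzyme reaction without inhibitor and -100% = no enzyme wells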
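Reaction rates are the 30-min fluorescence difference (ex 525, em 598 nm) in wells containing 15 nM Sfp, 5 uM rhodamine-CoA and 12.5 uM BHQ-2-YbbR at pH 7.6 with 10 mM MgCl2.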
mIDH1 inhibitor – inhibitors of human mutant IDH1 R132H; O75874; IDH1-R132H enzyme, NADPH consumption, diaphorase/resazurin fluorescence; Potency, µM (doses to about 76.6 µM), for the others: at the top dose activity change, negative = inhibition, actives largely listed as inhibitors; 390,000 compounds, 0.093% hits; note: nearly all actives have a fitted effect of over 65% in size
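IDH1-R132H (0.5 ug/mL) preincubated 30 min with compound, then NADPH (0.016 mM) and alpha-KG (2 mM) added; 80 min at RT, pH 7.5. Remaining NADPH coupled via diaphorase/resazurin to fluorescence (540/590 nm); concentration-response curves normalized to no-enzyme control.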
An asterisk follows results filed as active; ? = inconclusive; . = not tested or not shown; ! = a repeat was not active; [ ] = another dose, or the depositor's remark. The list is not random: actives were taken first. Their share in the collection is about 5.2%. Calls come from the whole dose curve; as a rule, active = well fitted curve in the direction sought with a large enough effect; inconclusive = small, poorly fitted or top-dose-only effect, or another doubt; inactive = no such curve, though single readings can be large; an effect the other way counts as inactive or inconclusive. Unless noted, % is set by controls: 0 for no effect and ±100 for the full control effect; potency is the fitted concentration of half-maximal effect.

SMILES	VDR inhibitor	TrxR1 inh	PLK1 PBD block	TrxR1 substrate	Sfp PPTase inh	mIDH1 inhibitor
O=C1NC(=Nc2ccccc2Cl)S/C1=C\c1cccc([N+](=O)[O-])c1O	79.4µM*	-6.7%	26.7µM*	-6.6%	-22.6%	-7.1%
COc1ccc(-c2cnc(C)o2)cc1S(=O)(=O)Nc1ccc(C)c(F)c1	9.2%	8.0%[57.1 µM]	.	1.9%[57.1 µM]	.	-6.2%
COCCNC(=O)c1nn(-c2ccc(Cl)cc2)nc1CO	20.5%	28.3%	.	47.8%	.	-4.6%
Cc1ccccc1C(=O)Nc1ccc2nc3n(c(=O)c2c1)CCCC3	10.2%	25.8%	-3.2%	3.6%	5.0%	0.0%
CCCCN1C(=O)C(NC(C)=O)c2cc(Br)ccc21 (stereo not drawn)	-14.3%	22.1%[57.1 µM]	-3.9%	8.3%[57.1 µM]	-0.7%	0.7%
CCSc1nnc(NC(=O)CSc2nccn2-c2cccc(C)c2C)s1	?	0.8%[57.1 µM]	3.77µM*	0.4%[57.1 µM]	-8.9%	-2.4%
O=C(O)c1cccc(-c2nnn(Cc3ccccc3Cl)n2)c1	-24.5%	-4.3%	21.2µM*	-6.9%	4.2%	0.7%
Cc1ccccc1-c1nnc2c3ccccc3c(C)nn12	15.5%	11.1%	-0.1%	5.4%	-11.2%	-3.2%
N#Cc1c(NC(=O)C2CC(c3ccccc3O)=NO2)sc2c1CCC2 (stereo not drawn)	7.3%	-18.9%	18.9µM*	-15.6%	25.1µM*	2.3%
Cc1ccc(Cn2ccc(=O)c(OCc3c(Cl)cccc3Cl)c2C)cc1	5.4%	2.1%	3.6%	-0.7%	17.8µM*	-7.1%
Cc1cc(Cl)ccc1NC(=S)Nc1cccnc1	-17.4%	28.2µM*	-24.9%	-9.8%	-1.4%	0.3%
CCOC(=O)c1cc(C)[nH]c(=S)c1C#N	-2.6%	?	26.7µM*	6.4%[57.1 µM]	39.8µM*	-3.8%
COC(=O)N1CCC2(CC1)CN(C(=O)Nc1ccccc1)C2	-8.8%	.	.	.	13.6%	.
COc1ccc(Cc2nnc(NC(=O)c3cccs3)s2)cc1OC	-4.1%	2.8%[57.1 µM]	2.9%	5.7%[57.1 µM]	-2.5%	6.8%
O=C(O)c1ccc(CSc2nc(-c3ccc(Cl)cc3)cc(C(F)(F)F)n2)cc1	0.1%	4.5%	21.2µM*	-7.3%	50.1µM*	-6.0%
NCC(=O)N[C@@H](CCCN=C(N)N)C(=O)NCC(=O)N[C@@H](CCC(=O)O)C(=O)N[C@@H](CO)C(=O)O	-0.3%	.	.	.	20.0%	.
CCc1sc(Nc2cccc(Cl)c2)nc1-c1cc2cccc(OC)c2oc1=O	9.3%	8.9%[57.1 µM]	.	-0.2%[57.1 µM]	.	-5.4%
CCc1ccc(C2c3c(-c4ccccc4O)n[nH]c3C(=O)N2Cc2cccnc2)cc1 (stereo not drawn)	9.5%	3.8%	.	-1.4%	.	?
Cc1cc(C)nc(SCC(=O)c2ccc(F)cc2)n1	-0.5%	13.8%	-4.6%	-4.3%	-10.3%	10.9%
CC(O)(c1ccc(F)c(F)c1)c1nc(-c2cc(F)cc(F)c2)cs1 (stereo not drawn)	.	.	4.9%	.	.	.
CC(Oc1ccc(F)cc1)C(=O)Nc1cccc(-c2nn[nH]n2)c1 (stereo not drawn)	?	-11.6%	21.2µM*	-8.5%	31.6µM*	0.0%
CCNC(=O)C[C@@H]1C=C[C@@H](NS(=O)(=O)c2ccc(F)cc2)[C@@H](CO)O1	.	.	-6.1%	.	.	.
NNc1nc(C(F)(F)F)nc2ccccc12	-5.3%	10.7%[57.1 µM]	-3.7%	7.2%	50.1µM*	6.0%
Cc1ccc(NC(=O)CCc2c(C)nn(-c3ccc(N4CCOCC4)nn3)c2C)cc1C	-19.3%	14.5%	26.7µM*	2.5%	15.3%	1.1%
N#CN=c1snc(-c2ccccc2)n1-c1ccc(Br)cc1	-9.7%	10.1%[0.0914 µM]	.	8.4%[0.0914 µM]	.	.
SMILES	VDR inhibitor	TrxR1 inh	PLK1 PBD block	TrxR1 substrate	Sfp PPTase inh	mIDH1 inhibitor
CCOc1cc(/C=N\NC(=O)OC)ccc1OC(=O)c1ccco1	15.2%	10.1%	4.0%	-0.7%	18.7%	0.0%
Cc1ccc(N2C(=O)CS(=O)C(c3ccccc3)C2=O)cc1C (stereo not drawn)	?	?	1.5µM*	-13.9%[57.1 µM]	3.16µM*	6.4%
COC(=O)c1cc(COc2ccc3oc(C)c(C(=O)OC)c3c2)c(C)o1	-2.6%	1.6%	-8.3%	-5.4%[57.1 µM]	-2.7%	-1.5%
CC1(C)O[C@@H]2C[C@H]3[C@@H]4CCC5=CC(=O)C=C[C@]5(C)[C@H]4C(O)C[C@]3(C)[C@]2(C(=O)CO)O1 (stereo partly drawn)	1.7%	.	.	.	15.0%	.
O=C(O)c1ccccc1NS(=O)(=O)c1cccc(-n2sc3ccccc3c2=O)c1	10µM*	91.9%	3.36µM*	-11.4%	2µM*	-10.6%
O=C1NC(=Nc2ccccc2Cl)S/C1=C\c1cccc([N+](=O)[O-])c1	?	-4.1%	26.7µM*	-7.0%	-7.5%	-3.9%
Cc1ccc(NCCC(=O)c2cccc([N+](=O)[O-])c2)c(C)c1	-12.8%	3.16µM*	?	2.2%[57.1 µM]	-12.9%	-0.7%
c1ccc2c(-c3nc(-c4ccncc4)no3)cccc2c1	-6.7%	82.1%	-4.1%	75.1%	10µM*	1.0%
CCc1nnc(NS(=O)(=O)c2ccc(NC(=S)NC(=O)c3ccc(OC)cc3)cc2)s1	-8.8%	11.2µM*	?	-10.8%	-22.8%	-5.8%
CCOC(=O)N1CCN(C(=O)Nc2sc3nc4n(c(=O)c3c2C)CCC(C)CC4)CC1 (stereo not drawn)	-10.7%	28.2µM*	-17.4%	6.5%	-10.1%	5.3%
Cc1ccc(-c2nc(=S)c3c(n2Cc2ccco2)CC(C)(C)OC3)cc1	?	?	?	7.8%	56.2µM*	-1.4%
CC(C)[C@H]1c2ccc(F)cc2CC[C@@]1(CCN(C)CCCc1nc2ccccc2[nH]1)OC(=O)C1CC1	-27.3%	6.4%	.	-7.2%	44.7µM*	.
COc1ccccc1Cc1nnc(NC(=O)C2CCN(C(=O)c3ccco3)CC2)s1	?	6.8%	26.7µM*	-6.0%	44.7µM*	0.3%
Cc1ccc(/C=C/C(=O)OCC(=O)N(CC(C)C)c2c(N)n(Cc3ccccc3)c(=O)[nH]c2=O)o1	-13.2%	-2.4%	0.6%	2.0%	.	-5.9%
CCc1nc(N=C(N)N)nc2ccccc12	.	.	.	.	14.9%	.
CC(C)(C)OC(=O)NCCc1nnc(SCC(=O)c2ccc(Cl)cc2)o1	-22.0%	-21.8%	-3.2%	-2.7%	-36.9%	-1.8%
CCOCc1nnc(NC(=O)c2ccc(NC(C)=O)cc2)s1	-15.1%	23.3%	-4.4%	-0.3%	-8.5%	3.5%
Cc1c2oc3c(C)ccc(C(=O)N[C@@H]4C(=O)N[C@H](C(C)C)C(=O)N5CCC[C@H]5C(=O)N(C)CC(=O)N(C)[C@@H](C(C)C)C(=O)O[C@@H]4C)c3nc-2c(C(=O)N[C@@H]2C(=O)N[C@H](C(C)C)C(=O)N3CCC[C@H]3C(=O)N(C)CC(=O)N(C)[C@@H](C(C)C)C(=O)O[C@@H]2C)c(N)c1=O	44.7µM*!	.	.	.	-5.3%	.
COc1ccc(CN2CCCN(C)CC2)c(OC)c1C	4.0%	20.8%	-13.6%	8.6%	79.4µM*	-3.1%
CCC(Cn1nnc2ccccc2c1=O)NC(=O)Nc1ccc(C)c(C)c1 (stereo not drawn)	-5.8%	19.6%	.	7.0%	.	5.1%
O=[n+]1c2c(n([O-])c3cc(F)c(F)cc31)CCCC2	3.4%	3.55µM*	-16.5%	-8.0%	3.3%	-1.9%
O=C(Nc1nc(-c2ccco2)c(-c2ccco2)s1)C1CC(=O)N(c2ccc3c(c2)OCCO3)C1 (stereo not drawn)	?	?	?	0.4%	10µM*	4.9%
Cc1ccc(Cc2nc3ccccc3nc2SCC(=O)NCc2ccc(F)cc2)cc1	5.7%	20.3%[57.1 µM]	.	0.8%[57.1 µM]	.	16.8%
